This passage reports cytoprotection (ATP increase) and Potency results from PubChem BioAssay AID1471 (National Center for Advancing Translational Sciences (NCATS), 2008).

About 310 (0.13%) of roughly 230,000 compounds were called active. Where a call stands in place of a potency, no number is given. Not shown: some 2% with an inconclusive outcome. The sample holds actives, similar compounds and a random draw of the others, so the mix is not that of the screen. Values without a mark were called inactive. Calls follow the shape of the dose curve; as a rule, active = well fitted activation curve with a large enough effect; inconclusive = small, poorly fitted or top-dose-only effect; inactive = no such curve, though single readings can be large or run the other way.
Potency is read from the fitted curve at half-maximal effect.

The nature of this test: qHTS Multiplex Assay to Identify Dual Action Probes in a Cell Model of Huntington: Cytoprotection (ATP). Also: nearly all actives have a fitted effect of over 45% in size.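 As to cytoprotection (ATP increase): toxic huntingtin expression switched on by the ecdysone agonist tebufenozide.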 The following applies: PC12 HTT-Q103 induced, ATP luminescence, 40 h; series mostly up to 56.4 µM. An outline of the steps: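 Rat PC12, Q103 Htt exon1-GFP fusion, ecdysone promoter; tebufenozide inducer 100 nM final; compound titration; qHTS, 1500 cells/well; ATPlite luminescent read.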
(In general: In qHTS, concentration-response curves come from the screen itself.)
Turning to `COc1ccccc1CN(C)c1nnnn1-c1ccccc1`, the cytoprotection (ATP increase) result was “inactive”.
On the same count and under the same terms, under `CC(C)C1=CC2=CC[C@H]3[C@](C)(C(=O)O)CCC[C@]3(C)C2CC1` (stereo partly specified) stands “inactive”; under `C[C@H]1Cc2c(-c3ccccc3)nc3c(c2CO1)CN(C(=O)C1CC1)CC3`, -5.29% [at 10 µM].
As to `C=CCOC(=O)NC(c1ccc(F)c(F)c1)C(C(=O)COC)C(=O)OC` (stereo unspecified), the cytoprotection (ATP increase) entry was “inactive”.
Still for that read-out and setting: for `N#Cc1ccc(-c2ccc(F)cc2)nc1Sc1ccccc1` the value was “inactive”.
`CCCCCCCCCCCCCCCCO`: the cytoprotection (ATP increase) entry is “inactive”.
The same measure, in the same setting: for `COc1ccc(-c2nc3c(c4c2C[C@H](c2ccccc2)OC4)CN(S(=O)(=O)c2c(C)noc2C)CC3)c(C)c1` the value was -10% [at 10 µM].
As for `Cc1csc(-c2nc3ccccc3n2C)n1`, the cytoprotection (ATP increase) is -116% [at 1.9 µM].
Still for that read-out and setting: for `C/C=C/C=N/NC(=O)c1ccncc1` the value was “inactive”; for `CCCCCCCC1=Cc2ccc(F)cc2C(C(C(=O)OC)C(=O)OC)N1C(=O)OC` (stereo unspecified), “inactive”; for `N#C/C(=C\C1=C(N2CCOCC2)C(=C\c2ccccc2)/CC1)C(=O)Nc1ccccc1F`, 6.74% [at 10 µM].
Same read-out and setting: for `FCOC(C(F)(F)F)C(F)(F)F` the value was “inactive”; for `Cc1ccc(Nc2nc(N)nc(CSc3nnc(C)s3)n2)cc1`, 18.8% [at 10 µM].
Turning to `CC(=O)Oc1ccccc1C1=NN(C(C)=O)C(c2ccccc2)C1` (stereo unspecified), the cytoprotection (ATP increase) entry was “inactive”.
On to `C=CC1=C2C=C(C3CC3)N(C(CO)CO)C=C2C(=O)C(C)(OC(=O)c2ccco2)C1=O` (stereo unspecified), for which the cytoprotection (ATP increase) is -26.7% [at 10 µM].
As to `COc1ccc(-c2c(C)cc3oc(=O)cc(-c4ccccc4)c3c2C)cc1F`, the cytoprotection (ATP increase) result was “inactive”.
On to `CC(=O)N(CC(O)CO)c1c(I)c(C(=O)NCC(O)CO)c(I)c(C(=O)NCC(O)CO)c1I` (stereo unspecified), for which the cytoprotection (ATP increase) entry was “inactive”.
On the same count and under the same terms, under `COC(=O)CSc1ccc2nnc(CCNS(=O)(=O)c3ccc(C)cc3)n2n1` stands “inactive”; under `CC1=C(C/C=C(\C)CCCC(C)CCCC(C)CCCC(C)C)C(=O)c2ccccc2C1=O` (stereo unspecified), “inactive”; under `C/C(CC(=O)NC(C)c1ccccc1)=N\NC(N)=S` (stereo unspecified), 8.79% [at 10 µM].
Same read-out and setting: under `COc1ccc(-c2nc3c(c4c2C[C@H](c2ccccc2)OC4)CN(C(=O)c2ccco2)CC3)c(C)c1` stands -10% [at 10 µM].
Same read-out and setting: under `Cc1cc2oc(=O)cc(-c3ccccc3)c2c(C)c1-c1ccc(OC(F)(F)F)cc1` stands “inactive”; under `COC(=O)CCCC1=CC2=CC(=O)C(C)(OC(=O)c3cccs3)C(=O)C2=CN1c1ccc(CO)cc1` (stereo unspecified), -11% [at 10 µM]; under `Cc1cc(=O)oc(C)c1C(=O)NCCN(C)Cc1ccccc1`, “inactive”.
Turning to `COC(=O)CC1c2ccccc2C(Cc2ccc(OC)cc2)=C(C)N1C(=O)OC` (stereo unspecified), the cytoprotection (ATP increase) was -4.91% [at 10 µM].
Still for that read-out and setting: for `C=CCN1c2ccccc2[C@]23C[C@@H](C(=O)OC)N(S(=O)(=O)c4ccc([N+](=O)[O-])cc4)C2=NC(C(=O)OC)=C(C(=O)OC)[C@H]13` the value was -23.4% [at 10 µM]; for `CC/C=C\C/C=C\C/C=C\C/C=C\C/C=C\C/C=C\CCC(=O)NCCc1ccc(O)c(O)c1`, “inactive”; for `COC(=O)c1c(CCl)noc1C(=O)NC(C)C`, “inactive”.
Consider `COC(=O)[C@@H]1CC2=CC(=O)CC[C@]2(C)[C@@]23O[C@@H]2C[C@@]2(C)[C@@H](CC[C@@]24CCC(=O)O4)[C@H]13`, for which the cytoprotection (ATP increase) entry was “inactive”.
Consider `O=C(O)CCC(=O)O`, for which the cytoprotection (ATP increase) result is “inactive”.
Same read-out and setting: for `N#Cc1c(-c2ccc(F)cc2)nc(-c2ccccc2)[nH]c1=O` the value was “inactive”; for `CCCCCCCC/C=C\CCCCCCCC(=O)OC[C@H](CO)OC(C)=O`, “inactive”; for `COc1ccc(-c2nc3c(c4c2C[C@H](c2ccccc2)OC4)CN(C(=O)c2cccnc2)CC3)c(C)c1`, 27.4% [at 10 µM].
Regarding `Clc1ccc(C(Cn2ccnc2)OCc2ccsc2Cl)c(Cl)c1` (stereo unspecified), the cytoprotection (ATP increase) result was “inactive”.
The same measure, in the same setting: for `O=C(O)C[C@@H]1NC(=O)[C@H](Cc2ccccc2)NC1=O` the value was “inactive”; for `OCC(CO)NC1C[C@](O)(CO)[C@@H](O)[C@H](O)[C@H]1O` (stereo partly specified), “inactive”.
For `CSCCC(=O)N1CCCC(CNC(=O)c2ccccc2Cl)C1` (stereo unspecified), the Potency was 2.82 µM (active).
`CC(C)(O)c1ccccc1CC[C@H](SCC1(CC(=O)O)CC1)c1cccc(/C=C/c2ccc3ccc(Cl)cc3n2)c1`: the cytoprotection (ATP increase) entry was “inactive”.
Still for that read-out and setting: under `COc1ccc(-c2nc(-c3ccccc3)oc2Nc2ccc3ccccc3c2)cc1` stands “inactive”.
For `O=C(Cc1ccc(F)cc1)NC1CCCC1`, the cytoprotection (ATP increase) result is “inactive”.
On to `COc1ccccc1-n1nnnc1S(=O)(=O)Cc1ccc(Cl)cc1`, for which the Potency was 25.1 µM (active).
Regarding `CC(C)(C)NCC(O)COc1cccc2[nH]c(=O)[nH]c12` (stereo unspecified), the cytoprotection (ATP increase) result is “inactive”.
Still for that read-out and setting: under `CCCCCCCC[C@@H](O)/C=C/C=C/C=C\[C@@H](O)CCCC(=O)O` stands “inactive”; under `Cc1cccc(C)c1NC(=O)NC1=CCCN1C`, “inactive”.
The same measure, in the same setting: for `CCN1C(=O)N[C@@H](CCc2ccccc2)C(C(=O)OC)=C1C` the value was -1.46% [at 10 µM]; for `O=P(O)(O)C(O)c1ccc2ccccc2c1` (stereo unspecified), “inactive”; for `CC(OC(=O)CNS(=O)(=O)/C=C/c1ccccc1)C(=O)Nc1ccc(S(=O)(=O)N2CCCC2)cc1` (stereo unspecified), 15.7% [at 10 µM].
Take `Cc1ccccc1CSCCNC(=O)c1ccc(Cl)c(S(=O)(=O)N2CCOCC2)c1`: the cytoprotection (ATP increase) is -0.687% [at 10 µM].
The same measure, in the same setting: under `CC(O)[C@@H](N)C(=O)O` (stereo partly specified) stands “inactive”; under `COc1ccc(-c2[nH]nc(-c3ccccc3)c2-c2nc3ccccc3[nH]2)cc1`, “inactive”.
Still for that read-out and setting: under `CCCCC/C=C\CC1OC1CCCCCCCC(=O)O` (stereo unspecified) stands “inactive”; under `CCOC(=O)C1=C(C)c2ccccc2OC1C(=O)OCC` (stereo unspecified), “inactive”.
Consider `COc1ccc(CC(N)C(=O)NC2C(O)[C@H](n3cnc4c(N(C)C)ncnc43)O[C@@H]2CO)cc1` (stereo partly specified), for which the cytoprotection (ATP increase) entry was “inactive”.
On to `COC(=O)N1C(/C=C/C=C/c2ccc(OC)cc2)=Cc2ccccc2C1CC(C)=O` (stereo unspecified), for which the cytoprotection (ATP increase) was -21.1% [at 10 µM].
For the compound `CC(C)(CNC(=O)c1ccc(Cl)c(S(=O)(=O)N2CCc3ccccc3C2)c1)N1CCOCC1`, the cytoprotection (ATP increase) result was “inactive”.
For the compound `Cc1ccc(-c2cccc([C@H]3[C@@H]4C=CC[C@@H](C)[C@@H]4C(=O)N3Cc3ccccc3)c2)cc1`, the cytoprotection (ATP increase) result was “inactive”.
Same read-out and setting: for `NC(=O)C1CCN(C(=O)c2ccc(-c3ccccc3)cc2)CC1` the value was “inactive”; for `CCCCc1nnc(NC(=O)CSc2nc(C)cc(=O)[nH]2)s1`, “inactive”.
With `CCn1c(-c2ccoc2C)n[nH]c1=S`, the Potency was 5.62 µM (active).
For the compound `COCCNc1nc(-c2ccccc2)nc2c1oc1ccccc12`, the cytoprotection (ATP increase) was 13.7% [at 10 µM].
As to `COC(=O)C(C(=O)OC)C1c2ccccc2C=C(C2CC2)N1C(=O)OC` (stereo unspecified), the cytoprotection (ATP increase) entry is “inactive”.
